Data reported in PubChem BioAssay (EPA / NIEHS).
Calls of active or inactive are those of the source. The calls were made as follows: active = hit-call score of the fitted dose curve at least 0.9, where 1 is the maximum; inactive = score below 0.9.

target: Nuclear respiratory factor 1 (Homo sapiens) (UniProt Q16656); experiment: ATG_NRF1_CIS: Attagene CIS-FACTORIAL HepG2 Assay for human Nuclear Respiratory Factor 1 (NRF1) Orphan Gene (AID 2282987); conditions: HepG2 NRF1 cis-element reporter, Attagene multiplex; actives raise or lower the signal
Procedure: ATG_CIS is a cell-based, multiplexed-readout assay that uses HepG2, a human liver cell line, with measurements taken at 24 hours after chemical dosing in a 24-well plate.ATG_NRF1_CIS is one of 52 assay component(s) measured or calculated from the ATG_CIS assay. It is designed to make measurements of mRNA induction, a form of inducible reporter, as detected with fluorescence intensity signals by Reverse transcription polymerase chain reaction (RT-PCR) and Capillary electrophoresis technology.Data from the assay component ATG_NRF1_CIS was analyzed into 1 assay endpoint. This assay endpoint, ATG_NRF1_CIS, was analyzed with bidirectional fitting relative to DMSO as the negative control and baseline of activity. Using a type of inducible reporter, measures of mRNA for gain or loss-of-signal activity can be used to understand the reporter gene at the transcription factor-level as they relate to the gene NRF1. Furthermore, this assay endpoint can be referred to as a primary readout, because this assay has produced multiple assay endpoints where this one serves a reporter gene function. To generalize the intended target to other relatable targets, this assay endpoint is annotated to the dna binding intended target family, where the subfamily is nuclear respiratory factors.
Human liver HepG2 cells are transiently transfected with multiple reporter transcription units (MRTUs) in 6-well plates using FuGene 6 reagent (Roche; 3 ml FuGene/1 mg DNA). The MRTU constructs are regulated by a cis-regulating element (promoter). […] A major difference between the CIS and TRANS system is that in CIS activities of endogenous TFs are measured, whereas the TRANS assay evaluates changes in activities of exogenous, chimeric NR-Gal4 proteins. […] At the end of 24 hour incubation, total RNA was isolated using TriZol reagent (Invitrogen). The isolated RNA is then reverse-transcribed using oligo(dT) primer and Mo-MLV reverse transcriptase (Invitrogen) with DNAse I (Ambion) treatment for 30 min. The one-tenth of the produced cDNA was amplified by PCR using Taq DNA polymerase (Invitrogen) and two reporter sequence-specific primers. The PCR products were fluorescently labeled by primer extension with 6-arboxyfluorescein (6-FAM) 5'-labeled reporter sequence-specific primer (2 min at 95 C, 20 s at 68 C and 10 min at 72 C) and these products were digested with 5U of HpaI (New England Biolabs) for 2h at 37 C. The fragments were purified using Qiaquick PCR columns (Qiagen), analyzed on an ABI 3130xL genetic analyzer (Applied Biosystems) with peak positions identified by using a set of X-rhodamine (ROX)-labeled MapMarker1000 molecular weight standards (BioVentures). The raw capillary electrophoresis data was processed using Attagraph software (Attagene).

Nuclear respiratory factor 1 (Homo sapiens), sequence (Q16656 whole entry, looked up): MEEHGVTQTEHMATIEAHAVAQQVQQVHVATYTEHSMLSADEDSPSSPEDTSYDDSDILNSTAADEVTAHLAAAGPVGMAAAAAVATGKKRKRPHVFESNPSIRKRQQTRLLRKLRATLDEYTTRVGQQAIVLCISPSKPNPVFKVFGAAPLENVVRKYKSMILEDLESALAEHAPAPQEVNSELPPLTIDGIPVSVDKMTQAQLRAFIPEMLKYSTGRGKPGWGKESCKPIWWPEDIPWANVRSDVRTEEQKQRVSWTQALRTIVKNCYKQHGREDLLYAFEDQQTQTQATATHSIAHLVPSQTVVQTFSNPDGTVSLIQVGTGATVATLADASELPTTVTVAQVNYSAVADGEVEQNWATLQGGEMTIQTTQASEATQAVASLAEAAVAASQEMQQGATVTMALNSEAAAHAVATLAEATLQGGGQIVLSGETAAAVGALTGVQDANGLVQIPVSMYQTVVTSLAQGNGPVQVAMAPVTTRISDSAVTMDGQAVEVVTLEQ

**Q.** Which AC50 does the source give for O=[N+]([O-])c1ccc(O)cc1C(F)(F)F here?
**A.** 25.2 µM (active)

**Q.** For CS(=O)(=O)OCCCCOS(C)(=O)=O, which outcome is on record?
**A.** inactive

**Q.** O=c1c(O)c(-c2ccc(O)cc2)oc2cc(O)cc(O)c12 was tested. Which outcome did it give?
**A.** inactive

**Q.** Which outcome does the source give for C1=CC2C3C=CC(C3)C2C1 (stereo not given) here?
**A.** inactive

**Q.** CC/C=C\CCOC(=O)CC was tested. Which outcome did it give?
**A.** inactive

**Q.** Which outcome does the source give for CCCCCCC(CO)CCCC (stereo not given) here?
**A.** inactive

**Q.** With C[Si](C)(C)O[Si](C)(C)C as the compound, how does the outcome read?
**A.** inactive

**Q.** CC(=O)Nc1ccc(C(=O)CCl)cc1 was tested. Which outcome did it give?
**A.** inactive

**Q.** CCc1cc(Cc2cc(CC)cc(C(C)(C)C)c2O)c(O)c(C(C)(C)C)c1 was tested. Which outcome did it give?
**A.** inactive

**Q.** For CC(=O)O[C@@H]1CC2CCC1(C)C2(C)C (stereo not given in full), which outcome is on record?
**A.** inactive

**Q.** ClC(c1ccccc1)(c1ccccc1)c1ccccc1 was tested. Which outcome did it give?
**A.** inactive

**Q.** Which outcome does the source give for Nc1ccc(Cl)c([N+](=O)[O-])c1 here?
**A.** inactive

**Q.** For O=C(O)CCCCCCCCCCCC(=O)O, which outcome is on record?
**A.** inactive

**Q.** For C=CCOC(=O)CCCCCC, which outcome is on record?
**A.** inactive

**Q.** With CC(C)OCCO as the compound, how does the outcome read?
**A.** inactive

**Q.** For C#CC(C)(O)CC(C)C (stereo not given), which outcome is on record?
**A.** inactive

**Q.** How did the outcome turn out when O=Cc1ccccc1S(=O)(=O)O was run?
**A.** inactive

**Q.** CCOC(=O)CCc1ccccc1 was tested. Which outcome did it give?
**A.** inactive

**Q.** For O=C(O)COCC(=O)O, which outcome is on record?
**A.** inactive

**Q.** Which outcome does the source give for COS(=O)(=O)O here?
**A.** inactive

**Q.** For CCCCOCC, which outcome is on record?
**A.** inactive

**Q.** Which outcome does the source give for CC1CC(O)CC(C)(C)C1 (stereo not given) here?
**A.** inactive

**Q.** Which outcome does the source give for CCN(CCN)c1cccc(C)c1 here?
**A.** inactive

**Q.** For CCCCCCCCCC(=O)OC, which outcome is on record?
**A.** inactive

**Q.** With Cc1cc(CCC(=O)OCCOCCOCCOC(=O)CCc2cc(C)c(O)c(C(C)(C)C)c2)cc(C(C)(C)C)c1O as the compound, how does the outcome read?
**A.** inactive

**Q.** Which outcome does the source give for C=C(C)C1CC=C(C)C(=O)C1 (stereo not given) here?
**A.** inactive

**Q.** How did the outcome turn out when C=Cc1ccc(C)cc1 was run?
**A.** inactive

**Q.** CCCCCCCC(=O)OCC(O)CO (stereo not given) was tested. Which outcome did it give?
**A.** inactive

**Q.** How did the outcome turn out when CC(=O)C(C)O (stereo not given) was run?
**A.** inactive

**Q.** With O=C(O)CNc1ccccc1 as the compound, how does the outcome read?
**A.** inactive

**Q.** Which outcome does the source give for CC1(C)C(=O)N(Cl)C(=O)N1Br here?
**A.** inactive

**Q.** CS(C)=O was tested. Which outcome did it give?
**A.** inactive

**Q.** Which outcome does the source give for CCCCSCCCC here?
**A.** inactive

**Q.** COC(C)(C)CCCC(C)CC=O (stereo not given) was tested. Which outcome did it give?
**A.** inactive

**Q.** Which outcome does the source give for CCCCC(CC)(CO)CO here?
**A.** inactive

**Q.** How did the outcome turn out when CCOc1ccc(NC(=O)CC(C)O)cc1 (stereo not given) was run?
**A.** inactive

**Q.** Which outcome does the source give for CCCCCCCCSCCO here?
**A.** inactive

**Q.** O=CCc1ccccc1 was tested. Which outcome did it give?
**A.** inactive

**Q.** For Cc1cccc(Nc2ccccc2)c1, which outcome is on record?
**A.** inactive

**Q.** With CN(C)c1ccncc1 as the compound, how does the outcome read?
**A.** inactive
